Source: PubChem BioAssay
DT40 TDP1 no CPT – qHTS for Inhibitors of human tyrosyl-DNA phosphodiesterase 1 (TDP1): qHTS in cells in absence of CPT. hit rate 15% among 420,000. Potency, µM (titrated, usually from 46.2 µM), for inactives: at the highest dose activity change, negative = growth inhibition, actives largely listed as inhibitors. DT40 Tdp1-/- hTDP1 cells, no CPT, ATP luminescence, 48 h. AID 686978, 2013; further: potency means the concentration at half of the fitted maximal effect; nearly all actives have a fitted effect of over 55% in size
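DT40 Tdp1-/-;hTDP1 cells, no CPT (DMSO vehicle only), 400 cells/well; compounds pin-transferred; ≥48 hr, 37 °C; CellTiter-Glo 30 min RT dark, luminescence read.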
DT40 TDP1 CPT – growth inhibition of DT40 Tdp1-/-;hTDP1 cells with camptothecin (screen for TDP1 inhibitors); hit rate 12% among 420,000; chicken DT40 Tdp1-/-;hTDP1 cells + 20 nM CPT, ATP luminescence, 48 h; Potency, µM (doses to about 46.2 µM), without a hit: at the top dose activity change, negative = growth inhibition, most hits filed as inhibitors; further: potency means the concentration at half of the fitted maximal effect; nearly all actives have a fitted effect of over 55% in size
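Chicken DT40 Tdp1-/- cells stably complemented with human TDP1 were seeded at 400 cells/well in medium containing 20 nM camptothecin, exposed to pin-transferred compounds, and grown at 37 °C for at least 48 hr. Viability was read as ATP luminescence.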
IL1B secr inh – blocks inflammasome-driven IL-1 beta release; THP-1 LPS/ATP IL-1B secretion, AlphaLISA, 16 h; active compounds read low; activity change, % at 57.5 µM; hit rate 4.7% among 360,000; AID 743279; in the data active means activity change below about -50%; inconclusive means mostly about -30% to -49%
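Secreted IL-1B measured by AlphaLISA bead assay after 16 h compound exposure of THP-1 cells; compounds (final up to 57.5 uM) added 1 h before LPS (250 ng/mL) and ATP (1.25 mM) stimulation; lower signal means less secretion.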
HT1080-NT tox – kills 2HG-producing HT-1080-NT fibrosarcoma cells; Potency, µM (doses to about 46.1 µM), without a hit: top-dose activity, negative = less viability, hits mostly cytotoxic; HT-1080-NT fibrosarcoma viability, CellTiter-Glo ATP luminescence, 48 h; hit rate 1.6% among 360,000;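 further: NT is the 2HG producing partner of a matched IDH1 knockdown line; potency means the concentration at half of the fitted maximal effect; 0% = DMSO-treated cells and -100% = media-only wells without cells; nearly all actives have a fitted effect of over 55% in size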
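Viability of the 2HG-overproducing fibrosarcoma line after 48 hours of compound exposure at 37 degrees C was determined by luminescence with CellTiter-Glo, and concentration-effect curves were then fitted and categorized.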
HT1080 IDH1KD tx – HT-1080 IDH1 knockdown cell toxicity (counter line). HT-1080 IDH1 knockdown viability, ATP luminescence, 48 h. Potency, µM (titrated, usually from 46.1 µM), for inactives: top-dose activity, negative = toxicity, most hits filed as cytotoxic. hit rate 2% among 360,000;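 further: potency means the concentration at half of the fitted maximal effect; 0% = DMSO wells and -100% = cell-free medium wells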
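Luminescent ATP read-out (CellTiter-Glo, 10 min at room temperature) after 48 h compound exposure at 37 °C gave viability of IDH1-knockdown HT-1080 cells. Activity was normalised to DMSO and cell-free wells, then fitted as concentration-response curves.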
* hit, by the source's call; i = inactive; ? = inconclusive; . = no result shown; [ ] = remark or other dose. Compounds with a hit are over-represented: about 19% of the library has one in this group of screens. Unless noted, the call rests on the fitted dose curve; in most records, active means well fitted curve in the direction sought with a large enough effect; inconclusive means small, poorly fitted or top-dose-only effect, or another doubt; inactive means no such curve, though single readings can be large; an effect the other way counts as inactive or inconclusive. Unless noted, on the % scale 0 is the no-effect control and ±100 the full control effect.

SMILES | DT40 TDP1 no CPT | DT40 TDP1 CPT | IL1B secr inh | HT1080-NT tox | HT1080 IDH1KD tx
CCNC(=O)C1CCCN(Cc2cc(C(F)(F)F)ccc2Cl)CC1 (centres undefined) | ? | 26µM* | 26 | 26% | 22%
O=C(c1ccc2c(c1)OCO2)C1CCCN(CC2CCCCC2)C1 (centres undefined) | ? | ? | -13 | 8% | 15%
NC(=S)c1cn(C2OC(CO)C(O)C2O)c2ncnc(N)c12 (centres undefined) | 0.16µM* | 0.13µM* | -100* | ? | 1.3µM*
O=C1NCN(c2ccccc2)C12CCN(C(c1ccccc1OC(F)(F)F)c1nnnn1C1CCCC1)CC2 (centres undefined) | ? | ? | 15 | 9% | 8%
Cc1ccc(S(=O)(=O)NCC(=O)OCC(=O)N2N=C(c3ccc(Cl)cc3)CC2c2ccco2)cc1C (centres undefined) | 23µM* | ? | 3 | 4% | 6%
COc1ccc(-n2c(SC)nc3ccccc3c2=O)cc1 | 18µM* | 15µM* | 18 | 1% | -1%
COC(=O)CCC(=O)Nc1sc(Cc2ccccc2)c(C)c1C(N)=O | 23µM* | 12µM* | 23 | 15% | -1%
Cc1nc2cc(-c3cccc(F)c3)nn2c(C)c1CCC(=O)N1CCC2(CC1)OCCO2 | ? | 16µM* | 0 | 3% | 15%
COc1ccc(OC(=O)N(C)C[C@@H]2OCc3cnnn3CCCC(=O)N([C@H](C)CO)C[C@H]2C)cc1 | 1% | -11% | 9 | 3% | 1%
O=C(Oc1ccccc1)N1CCC2(CCN(Cc3nccs3)CC2)CC1 | ? | -29% | . | . | .
Cc1ccc(C(=O)Nc2cnn(-c3ccc(C(=O)N(C)Cc4n[nH]c5c4CCCC5)cc3)c2)c(C)c1 | ? | 15%[9.04 µM] | . | . | .
CCC(=NCCc1c[nH]c2ccccc12)c1c(O)n(-c2ccc(C)cc2)c(=O)[nH]c1=O | ? | ? | 8 | 3% | -12%
N#CC(C#N)=Cc1cccnc1 | 9.2µM* | 9.2µM* | -86* | 13% | 12%
O=P(NCc1ccccc1)(Oc1ccccc1)Oc1ccccc1 | -26% | ? | 0 | 2% | -8%
COc1ccc(NC(=O)c2oc3ccc(S(=O)(=O)N(C)C4CCCCC4)cc3c2C)cc1 | 8.2µM* | 10µM* | . | . | .
N#Cc1ccc(NC(=O)CCNC(=O)c2ccco2)cc1Cl | -10% | 8% | 2 | -9% | -2%
Oc1cc2c(cc1O)[C@H]1c3ccccc3CN[C@@H]1CC2 | 13µM* | 14µM* | . | . | .
O=C1NC[C@H](CCCCN2C[C@H](Cc3ccccc3)N(CCC3CCCCC3)C(=O)C2=O)N(CCC2CCCCC2)C1=O | ? | ? | ? | -12% | 3%
Nc1ncnc2c1ccn2[C@@H]1O[C@H](CO)[C@@H](O)[C@H]1O | 0.15µM* | 0.021µM* | -110* | 0.65µM* | 0.82µM*
CC1(c2ccccc2)CC(C)(C)N2C(=O)C3(C(C#N)=C(N)Oc4cc(O)ccc43)c3cccc1c32 (centres undefined) | ? | ? | -51* | ? | ?
CCN(CC)P(c1n(C)cc[n+]1C)N(CC)CC | 23µM* | ? | 15 | 0% | 1%
Cc1ccc2c(c1)C1CN(C)CCC1N2C(=O)c1ccco1 (centres undefined) | -8% | -18% | 0 | 0% | ?
COc1ccc2[nH]cc(CCN(C(C)C)C(C)C)c2c1 | -28%[92.5 µM] | ? | . | . | .
COC(C)C(O)(C(=O)OC1=CCN2CC[C@H](O)[C@H]12)C(C)C (some centres undefined) | 21µM* | 11µM* | . | . | .
Cc1cc(N(C)C)ccc1N=Nc1ccc(N)cc1 | 13µM* | ? | -26 | ? | ?
SMILES | DT40 TDP1 no CPT | DT40 TDP1 CPT | IL1B secr inh | HT1080-NT tox | HT1080 IDH1KD tx
O=C(CN1CC=C(c2ccccc2)CC1)Nc1cc(Cl)ccc1Cl | 16µM* | ? | i | 5% | 8%
NC(CCP(=O)(O)O)C(=O)O (centres undefined) | -10% | ? | . | . | .
Cc1ccc(-c2nc3ncccc3o2)cc1NC(=O)c1cccc(OCC(C)C)c1 | ? | -28% | . | . | .
CCN(CC)C(=O)Oc1ccc2cc(Br)ccc2c1 | ? | -30% | -11 | 15% | 8%
Cc1cc(C)c(C(=O)COC(=O)Cn2nc(-c3ccccc3)oc2=O)cc1C | -17% | 0% | 24 | 17% | ?
Cc1ccc2c(c1)C1CN(C)CCC1N2 (centres undefined) | ? | 6% | . | . | .
C[C@@H]1OC(OC2C(OC3CC[C@@]4(C)C5CC=C6C7CC(C)(C)CC[C@@]7(C(=O)O)CCC6(C)C5(C)CCC4[C@]3(C)CO)OCC(O)C2O)C(O)C(O)C1O (some centres undefined) | 16µM* | ? | . | . | .
Cc1ccc(C(=O)Nc2ccncc2)cc1S(=O)(=O)N1CCCCC1 | 18µM* | 23µM* | 32 | -2% | -17%
Cc1cc(-n2c(/C=C/c3ccc(Br)s3)nc3ccccc3c2=O)ccc1Br | ? | 15µM* | . | . | .
Nc1ccc(N=Nc2ccccc2)cc1 | ? | -9% | -13 | -12% | -14%
CC(=O)OC[C@]12CCC(C)=C[C@H]1O[C@@H]1[C@H](O)[C@@H](OC(C)=O)[C@@]2(C)[C@]12CO2 | 0.016µM* | 0.021µM* | -106* | ? | 0.21µM*
COc1ccc2nc(-c3ccc(CN4CCC(n5c(=O)[nH]c6ccccc65)CC4)cc3)c(-c3ccccc3)nc2c1 | 15µM* | 18µM* | -61* | ? | ?
Cc1cccc(N2CCN(C(=O)CCNS(=O)(=O)c3ccc4c(c3)oc(=O)n4C)CC2)c1C | 16µM* | ? | -67* | -27% | 0%
CC(=O)[O][Hg][c]1ccccc1 | 0.16µM* | 0.16µM* | . | . | .
Cc1ccc(-n2c(O)c(/C=C/C=Nc3ccccc3)c(=O)[nH]c2=O)cc1 | 4% | 17% | 8 | 1% | -2%
CSc1cccc(CNC(=O)C2CCC(=O)N(Cc3cccc(C(F)(F)F)c3)C2)c1 (centres undefined) | -6% | ? | -11 | -8% | -9%
